Source: the supplement of paper PMC7156485
± gives the standard deviation of the averaged measurements.

Columns and labels:
Settings in all cases: concentration: 10 µM; 24 h
[1] = tested on: HCC1569; assay: cell number relative to DMSO (% of DMSO); higher = more cells (less growth inhibition / toxicity)
In short: (§1)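 After 24 h at 37 °C with compounds at 10 µM, in triplicate, HCC1569 and TDF cells were fixed with 3.7% formaldehyde. Immunostaining used a rabbit anti-H1.0 antibody and an AlexaFluor 647 secondary, with DAPI, and six fields per well were imaged at ×10. H1.0 nuclear intensity or cell number is presented as percent of the plate control, from the median of replicates, with HCC1569 values smoothed for positional effects.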

[2] = tested on: TDF; assay: as above
In short: as §1

[3] = tested on: TDF; assay: H1.0 immunofluorescence intensity relative to DMSO (% of DMSO); higher = stronger H1.0 induction, active = 120 or more
In short: as §1

[4] = tested on: HCC1569; assay: H1.0 immunofluorescence intensity relative to DMSO (% of DMSO); higher = stronger H1.0 induction, active = 140 or more
In short: as §1
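Throughout, for H1.0 immunofluorescence intensity relative to DMSO: TDF is a line of transformed human dermal fibroblasts of mesenchymal origin.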
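Throughout, for cell number relative to DMSO: TDF denotes transformed human dermal fibroblasts of mesenchymal origin.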

Structure (SMILES) | cell number [1] | cell number [2] | H1.0 immunofluorescence intensity [3] | H1.0 immunofluorescence intensity [4]
CCCCCCCCC=CCCCCCCCCCC(=O)O [11(Z)-Eicosenoic acid] | 105 | 105 | 98.9 (inactive) | 101 (inactive)
Nc1nnc(-c2cccc(Cl)c2Cl)c(N)n1 [Lamotrigine] | 99.6 ± 2.1 | 105 ± 2 | 87.7 (inactive) | 101 (inactive)
COc1ccc(CCNCC(O)c2ccc(O)cc2)cc1OC (stereo not drawn) [R(-)-Denopamine] | 100 | 103 | 93.5 (inactive) | 105 (inactive)
CC(=O)c1ccc(NC2=C(Cl)C(=O)c3ccccc3C2=O)cc1 [2-(4-acetylanilino)-3-chloronaphthoquinone] | 17.7 | 8.89 | 150 (active) | 178 (active)
Cl.NCC(O)C1CCCCCCC1 (stereo not drawn) [2-Cyclooctyl-2-hydroxyethylamine hydrochloride] | 101 | 103 | 97.1 (inactive) | 92.8 (inactive)
OCC1NC(CO)C(O)C1O [(2R,5R)-Bis(hydroxymethyl)-(3R,4R)-dihydroxypyrrolidine] | 102 | 101 | 91.3 (inactive) | 84.7 (inactive)
CCn1c(-c2nonc2N)nc2c(C#CC(C)(C)O)ncc(OCC3CCCNC3)c21 (stereo not drawn) | 72.9 | 71.5 | 103 (inactive) | 120 (inactive)
O=c1ccc2ccc(O)c(O)c2o1 [7,8-dihydroxy-2H-chromen-2-one] | 99.2 | 79.9 | 96.2 (inactive) | 91 (inactive)
O=[N+]([O-])c1cccc2cn[nH]c12 [7-Nitroindazole] | 105 | 109 | 90.5 (inactive) | 92.6 (inactive)
CCCCCC=CCC=CC=CC=CCC(=O)CCCC(=O)O [5-Ketoeicosatetraenoic acid] | 99.9 | 95.5 | 98.1 (inactive) | 96.5 (inactive)
CN(C)NN=C1N=CN=C1C(N)=O [Dacarbazine] | 102 | 102 | 97.8 (inactive) | 101 (inactive)
CCCCS(=N)(=O)CCC(N)C(=O)O (racemic) [DL-Buthionine-[S,R]-sulfoximine] | 102 | 102 | 97.8 (inactive) | 99.9 (inactive)
Clc1ccc(C(Cn2ccnc2)OCc2csc3c(Cl)cccc23)c(Cl)c1 (stereo not drawn) [Sertaconazole] | 95 | 97.9 | 91.4 (inactive) | 114 (inactive)
CS(=O)c1ccc(-c2nc(-c3ccc(F)cc3)c(-c3ccncc3)[nH]2)cc1 (stereo not drawn) | 92.7 | 107 | 98 (inactive) | 104 (inactive)
O=C(O)c1ccc(O)c(O)c1 [Protocatechuic acid] | 100 | 106 | 91.4 (inactive) | 91.3 (inactive)
CCCCCCCCCCCCCCCCOCC(CO)OC (stereo not drawn) [1-Hexadecyl-2-O-methyl-glycerol] | 103 | 109 | 95.3 (inactive) | 98.4 (inactive)
Cc1ccc(CN2C(=O)S/C(=C\c3ccc(Cl)cc3)C2=O)cc1 | 99.6 | 117 | 98.2 (inactive) | 97.2 (inactive)
O=C(NCCO)c1cc(C(=O)NCCO)cc(C(=O)NCCO)c1 | 102 | 104 | 95.2 (inactive) | 96.8 (inactive)
Cc1cc(Nc2nc(NC(C)c3ccc(F)cc3)c(C#N)cc2F)n[nH]1 (stereo not drawn) | 51.8 | 28 | 167 (active) | 146 (active)
C=CCc1ccc(O)c(OC)c1 [Eugenol] | 103 | 114 | 89.5 (inactive) | 95.1 (inactive)
NCCCCCC(=O)O [6-Aminohexanoic acid] | 101 | 116 | 106 (inactive) | 102 (inactive)
CC1(C)CC=C(c2cnc3ccccc3c2)c2cc(C(=O)Nc3ccc(C(=O)O)cc3)ccc21 | 99.8 | 99.3 | 97.3 (inactive) | 96.8 (inactive)
N#CC(=Cc1ccc(O)c(O)c1)C(=O)NCCCNC(=O)C(C#N)=Cc1ccc(O)c(O)c1 [Tyrphostin AG 537] | 101 | 101 | 94 (inactive) | 99.6 (inactive)
CCCn1cnc2c1c(=O)n(CCCCC(C)=O)c(=O)n2C [Propentofylline] | 104 | 113 | 90.3 (inactive) | 100 (inactive)
CCOC(=O)C=Cc1ccc(O)c(OC)c1 [Ferulic acid ethylester] | 98.3 | 95.4 | 90.2 (inactive) | 93.6 (inactive)
CC(C)(C)C(=O)Oc1ccc(S(=O)(=O)Nc2ccccc2C(=O)NCC(=O)[O-])cc1.O.[Na+] | 101 | 98.8 | 87.6 (inactive) | 108 (inactive)

Structure (SMILES) | cell number [1] | cell number [2] | H1.0 immunofluorescence intensity [3] | H1.0 immunofluorescence intensity [4]
C#CC1(O)CCC2C3CCC4=CC(=O)CCC4C3CCC21CC (stereo not drawn) [Levonorgestrel] | 100 | 91.5 | 99.8 (inactive) | 98.5 (inactive)
Cl.Cl.NCCNS(=O)(=O)c1cccc2cnccc12 [H-9 dihydrochloride] | 102 | 90.7 | 107 (inactive) | 100 (inactive)
Cc1ccc(S(=O)(=O)NC(=O)NN2CC3CCCC3C2)cc1 (stereo not drawn) [Gliclazide] | 101 | 106 | 89 (inactive) | 114 (inactive)
O=C(O)COC(=O)Cc1ccccc1Nc1c(Cl)cccc1Cl [Aceclofenac] | 104 | 101 | 95.3 (inactive) | 103 (inactive)
Nc1nc(=O)c2ncn(CCC(CO)CO)c2[nH]1 [Penciclovir] | 103 | 103 | 90.4 (inactive) | 117 (inactive)
CC1CCCC(C)N1NC(=O)c1ccc(Cl)c(S(N)(=O)=O)c1 (stereo not drawn) [Clopamide] | 100 | 104 | 94.9 (inactive) | 104 (inactive)
C=C1CCC(O)CC1=CC=C1CCCC2(C)C1CCC2C(C)CCC(O)C(C)(C)O [24(R),25-Dihydroxyvitamin D3] | 105 | 98.9 | 101 (inactive) | 93.7 (inactive)
N#Cc1c(NC(=O)c2cccc3ccccc23)sc2c1CCCC2 [JNK Inhibitor IX] | 62.6 | 9.56 | 163 (active) | 170 (active)
CC#CCOC(=O)c1c(C)nc2sc3c(c2c1N)CCC(O)C3 (stereo not drawn) | 87.1 | 85.8 | 99.5 (inactive) | 134 (inactive)
CC12C=CC(=O)C=C1CCC1C2C(O)CC2(C)C1CCC2(O)C(=O)CO (stereo not drawn) [Prednisolone] | 100 | 99.4 | 84.9 (inactive) | 115 (inactive)
O=C1CC(c2ccc(O)c(O)c2)Oc2c1ccc(OC1OC(CO)C(O)C(O)C1O)c2O (stereo not drawn) [Flavanomarein] | 102 | 98.6 | 94.9 (inactive) | 99.9 (inactive)
CCN(CC)C(=O)c1ccc(O)c(OC)c1 [Vanillic acid diethylamide] | 101 | 103 | 94.3 (inactive) | 99.6 (inactive)
O=[N+]([O-])c1ccc(S(=O)(=O)NCc2ccccc2)c([N+](=O)[O-])c1 [N-Benzyl-2,4-dinitrobenzenesulfonamide] | 79 | 58.4 | 117 (inactive) | 123 (inactive)
NNCCc1ccccc1.O=S(=O)(O)O [Phenelzine sulfate] | 103 | 102 | 95.3 (inactive) | 74.3 (inactive)
CCOC(=O)[C@H](CCc1ccccc1)N[C@@H](C)C(=O)N1C(=O)N(C)C[C@H]1C(=O)O.Cl | 107 | 99.6 | 100 (inactive) | 92.3 (inactive)
CN1CCN(CCCN2c3ccccc3Sc3ccc(Cl)cc32)CC1.O=C(O)C=CC(=O)O.O=C(O)C=CC(=O)O [Prochlorperazine dimaleate] | 83.7 | 105 | 110 (inactive) | 157 (active)
CC1(C2CCCC2)Cc2cc(OCC(=O)O)c(Cl)c(Cl)c2C1=O (stereo not drawn) | 103 | 107 | 91.9 (inactive) | 84.5 (inactive)
O=C(NC1CCNCC1)c1[nH]ncc1NC(=O)c1c(Cl)cccc1Cl | 53.5 | 31.9 | 131 (active) | 117 (inactive)
CCCCS(=N)(=O)CCC(N)C(=O)O [L-Buthionine-sulfoximine] | 102 | 96.6 | 97.4 (inactive) | 95.6 (inactive)
C=C1OC(CO)(n2cnc3c(N)ncnc32)C(O)C1O (stereo not drawn) [Decoyinine] | 107 | 105 | 91.6 (inactive) | 88.3 (inactive)
Cl.Clc1ccc(Cn2c(CN3CCCC3)nc3ccccc32)cc1 [Clemizole hydrochloride] | 99 | 112 | 93.5 (inactive) | 90.7 (inactive)
CNc1nccc(-c2cccnc2Oc2cc(C(=O)Nc3cccc(C(F)(F)F)c3)ccc2C)n1 | 82.3 | 103 | 92.9 (inactive) | 102 (inactive)
COc1ccc2c(c1)CC[C@@H]1[C@@H]2CC[C@]2(C)[C@@H](NCCCCCCN3C(=O)C=CC3=O)CC[C@@H]12.O | 97.6 | 109 | 99.9 (inactive) | 107 (inactive)
O=c1c(OC2OC(C(O)CO)C(O)C2O)c(-c2ccc(O)c(O)c2)oc2cc(O)cc(O)c12 (stereo not drawn) [Isoquercitrine] | 103 | 105 | 102 (inactive) | 87.9 (inactive)
Br.CN1CCc2cc(O)c(O)cc2C(c2ccccc2)C1 (stereo not drawn) | 105 | 98.2 | 89.8 (inactive) | 105 (inactive)
Cc1nc2n(c(=O)c1CCN1CCC(c3noc4cc(F)ccc34)CC1)CCCC2 [Risperidone] | 100 ± 3 | 99.6 ± 4 | 93.1 (inactive) | 107 (inactive)
